An excerpt weighted towards active compounds, which were near 4.1% of everything screened.
TRPM1 prom inh: inhibitors of MITF-dependent TRPM1 promoter reporter, primary screen, cell-based, SK-MEL-5, single point, luciferase | SK-MEL-5 TRPM1 promoter luciferase, 24 h | inhibition, % at 12.5 µM | actives 0.83% (n = 330,000) | AID 488899, 2010;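 active means mean inhibition across replicates of 60% or more, whatever share of single replicates reaches that level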
LMP1 NFkB inh: EBV LMP1-driven NF-kappaB luciferase reporter inhibitors, primary screen, cell-based, luminescence, single point; LMP1-induced NF-kappaB luciferase reporter cells; inhibition, % at 12.5 µM; actives 0.69% (n = 350,000); AID 504558, 2011; in the data active means inhibition above about 41%;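 further: 0% = neutral control wells and 100% = reference inhibitor control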
TWEAK-Fn14 inh: inhibitors of TWEAK-Fn14 signaling, primary screen, luciferase reporter cells, uHTS; TWEAK-stimulated Fn14 reporter cells, luciferase luminescence, 8 h; inhibition, % at 10 µM; actives 2% (n = 360,000); AID 1159606, 2016; in the data active means inhibition above about 50%
Shn3 3UTR inh: reduction of Shn3 3'UTR firefly luciferase signal, primary screen, Schnurri-3 inhibitor project, cell-based, Clone20 osteoblasts, set 2 | Clone20 osteoblast Shn3 3'UTR firefly luciferase, 24 h | actives 0.52% (n = 360,000) | inhibition, % at 12.5 µM | AID 588674, 2011;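 active means mean inhibition of at least 75% with every replicate also reaching 75%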;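 further: 0% = median of neutral control wells and 100% = pilot-screen positive control compound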
Peg3 promoter: Peg3 promoter-driven luciferase inhibitors, primary screen, cell-based, HeLa, luciferase luminescence | HeLa PEG-Prom luciferase reporter, overnight | inhibition, % at 20 µM | actives 1.7% (n = 360,000) | AID 588405, 2011;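 active means inhibition of at least 50% at 20 µM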
TROY NFkB inh: inhibitors of TROY-driven NF-kB signaling, primary screen, Q293 LMP1-TROYcd cells, NF-kB luciferase, uHTS; Q293 LMP1-TROYcd NF-kB luciferase reporter, 4 h; inhibition, % at 10 µM; actives 0.98% (n = 360,000);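 active means compounds whose plate-normalised and pattern-corrected inhibition of the luciferase reporter signal at the single screening dose is 50% or more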
Starred values were filed as active, the others as inactive; . = no result given.

SMILES | TRPM1 prom inh | LMP1 NFkB inh | TWEAK-Fn14 inh | Shn3 3UTR inh | Peg3 promoter | TROY NFkB inh
O=C(COC(=O)c1ccc[nH]c1=O)Nc1ccc(N2CCCCC2)cc1 | 78* | 46* | 88* | 79 | 29 | 56*
CC(NCc1ccc(-c2ccccc2)cc1)C(O)c1ccccc1 (stereo not drawn) | 12 | 1 | -36 | 4 | 74* | 20
CSc1ccc(CN2CCc3c([nH]c4ccccc34)C2)cc1 | 18 | 3 | 40 | 17 | 20 | -16
NNC(=O)CN1CCCc2ccccc21 | -30 | -28 | 69* | -43 | -84 | 71*
CCC1CCCCN1CCCNC(=O)CSc1nc2nc(C)c(Cc3ccc(C)cc3)c(C)n2n1 (stereo not drawn) | -12 | -1 | -3 | 8 | 5 | -11
COc1ccc(-c2cc(C)nc3c(-c4ccccc4)cnn23)cc1 | -17 | -30 | 65* | -21 | -219 | 66*
COC(=O)c1ccc(NC(=O)c2cccc(N3C(=O)C4C5C=CC(C6CC56)C4C3=O)c2)cc1 (stereo not drawn) | 43 | -7 | 85* | 59 | 50 | 55*
Cc1ccc(S(=O)(=O)NN=C(c2ccccc2)c2cccs2)cc1 | . | 4 | 0 | -2 | 7 | -1
CCOc1ccccc1OCCCC(=O)NNC(=O)c1nn(C)c(=O)c2ccccc12 | -3 | 0 | -13 | -23 | -9 | -8
O=C(Oc1ccc([N+](=O)[O-])cc1)c1cccnc1 | -5 | 3 | 16 | -10 | 12 | 14
CC(C)(C)OC(=O)[C@H](CCCCN)NC(=O)c1nc[nH]c1C(=O)N[C@@H](CCCCN)C(=O)OC(C)(C)C | 3 | -6 | -3 | 1 | 5 | 0
CN(C)CCCN(C(=O)c1ccc([N+](=O)[O-])s1)c1nc2cc3c(cc2s1)OCCO3 | 67* | -12 | 40 | 20 | -64 | -3
CN(C)c1cc(NC(=O)CNC(C)(C)C)c2ccccc2n1 | 6 | 0 | 51* | -3 | 15 | -2
CCC(C(=O)c1ccc(O)cc1)c1ccccc1 (stereo not drawn) | -2 | -4 | -3 | -4 | 31 | 14
Cc1nn(C(=O)CN2C(=O)c3ccccc3C2=O)c(C)c1Br | 13 | 5 | 95* | 1 | 13 | .
COc1cc(/C=N/NC(N)=S)ccc1OC(=O)c1ccc(C)cc1 | 4 | -7 | 8 | -8 | -24 | 9
COc1cc(C(=O)COC(=O)c2ccc3c(c2)OCCO3)cc(OC)c1OC | . | -5 | 17 | -3 | 12 | 7
Fc1ccc(CN2C3=NCCN3c3ccccc32)cc1 | -5 | 11 | -2 | -1 | 7 | -6
O=C(CC1C[C@H](C(=O)N2CCCCC2)[C@@]2(CCc3ccccc3)c3[nH]c4ccccc4c3CCN2C1=O)NCCc1ccccn1 (stereo partly drawn) | 19 | 69* | 19 | 10 | 8 | 7
Cc1ccc(C(=O)CSc2nnnn2C(C)C)c(C)c1 | 3 | 46* | 90* | 22 | 2 | 53*
CC1CCCCC1NC(=O)COc1ccccc1C#N (stereo not drawn) | -5 | -9 | -10 | -5 | -44 | -5
Cc1ccccc1-c1cc(C(=O)Nc2sc(C(=O)OC(C)C)c(C)c2C#N)c2ccccc2n1 | 43 | 32 | 62* | 71 | 31 | 58*
COc1ccc(NC(=O)c2ccc(F)cc2)cc1S(=O)(=O)Nc1cc(C)ccc1Br | 10 | 1 | 60* | 4 | 54* | 44
Cc1cc(Cl)c2oc(C(=O)N3CCN(c4ccncc4)CC3)c(C)c2c1 | -3 | -21 | -1 | 66 | 92* | -6
Clc1ccc(/C=C/c2nc3ccccc3[nH]2)c(Cl)c1 | 5 | 10 | 64* | -28 | -83 | 48
CCOc1ccccc1NC(=O)CSc1nc2nc(-c3cccs3)cc(C(F)(F)F)c2c(=O)[nH]1 | 4 | 0 | -11 | 1 | 11 | 63*
